ALOX15B inhib – blocks human 15-lipoxygenase 2 activity; O15296; purified 15hLO-2, xylenol orange hydroperoxide absorbance; Potency, µM (titrated, usually from 57.1 µM), for inactives: at the top dose activity change, negative = inhibition, most hits filed as inhibitors; hit rate 0.56% among 110,000; AID 881; further: potency means the concentration at half of the fitted maximal effect; nearly all actives have a fitted effect of over 60% in size
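Purified human 15hLO-2 (50 nM final) preincubated with compounds 15 min at room temperature in 25 mM Hepes pH 7.5, 0.01% Triton X-100, then 45 uM arachidonic acid added for 90 min; hydroperoxide detected via ferrous/xylenol orange, 573/405 nm absorbance ratio.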
IMPase cell inh – IMPase inhibition in cells. 120,000 tested, under 10 active. CHO-M1 cells, IP1 accumulation, HTRF TR-FRET ratio. inhibition (IP1 accumulation), % at 46.1 µM. AID 901; active means well fitted curve in the direction sought with a large enough effect in the signal ratio, not every such curve was filed as active; inconclusive means small, poorly fitted or top-dose-only effect, or a change in a side signal; inactive means no such curve, though single readings can be large or run the other way; the % refers to the signal ratio;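 further: cells stimulated with carbachol in lithium chloride buffer; plate controls were DMSO basal wells for no effect and reference inhibitor wells for full effect; higher means more IMPase inhibition seen as more IP1 and lower FRET ratio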
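Measured: the HTRF emission ratio (665/620 nm) plus the 620 nm donor channel, each fitted to the Hill equation to give AC50. Cells were CHO-M1 given compounds up to 46 uM and a 30 min carbachol stimulation at 37C.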
12-hLO inh – inhibitors of human 12-lipoxygenase (ALOX12). purified 12-hLO, xylenol orange hydroperoxide absorbance. P18054. hit rate 0.12% among 150,000. Potency, µM (series often up to 57.1 µM), inactives show at the highest dose activity change, negative = inhibition, actives largely listed as inhibitors; further: potency means the concentration at half of the fitted maximal effect; nearly all actives have a fitted effect of over 55% in size
Target sequence (P18054 whole entry, looked up): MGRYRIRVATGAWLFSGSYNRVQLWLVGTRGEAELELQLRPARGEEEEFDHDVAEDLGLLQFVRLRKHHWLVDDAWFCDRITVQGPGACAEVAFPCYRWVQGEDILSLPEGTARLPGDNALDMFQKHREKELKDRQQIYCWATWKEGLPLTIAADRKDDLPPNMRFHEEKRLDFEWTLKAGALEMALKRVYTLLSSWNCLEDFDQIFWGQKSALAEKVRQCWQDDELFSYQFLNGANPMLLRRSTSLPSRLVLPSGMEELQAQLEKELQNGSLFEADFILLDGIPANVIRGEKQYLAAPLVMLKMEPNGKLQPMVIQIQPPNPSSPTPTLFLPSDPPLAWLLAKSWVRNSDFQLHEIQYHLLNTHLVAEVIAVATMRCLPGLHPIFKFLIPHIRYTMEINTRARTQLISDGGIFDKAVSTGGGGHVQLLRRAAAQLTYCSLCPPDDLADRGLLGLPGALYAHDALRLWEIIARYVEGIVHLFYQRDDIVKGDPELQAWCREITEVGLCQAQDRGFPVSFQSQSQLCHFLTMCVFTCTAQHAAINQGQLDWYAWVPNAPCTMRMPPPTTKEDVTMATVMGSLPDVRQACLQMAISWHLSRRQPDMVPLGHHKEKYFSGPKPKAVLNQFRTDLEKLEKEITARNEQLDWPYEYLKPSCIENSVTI
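Hydroperoxide formation by human 12-lipoxygenase from 40 uM arachidonic acid was followed colorimetrically via ferric-xylenol orange complex, using the 573/405 nm absorbance ratio. Enzyme concentration was 150 nM, with 30 min reaction at room temperature.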
The depositor's hits bear a star; ? = inconclusive; . = not tested or not shown; [ ] = dose if it differs, or a comment. Only a selection was taken, and hits are over-represented in it overall. Unless noted, the call rests on the fitted dose curve; in most records, active means well fitted curve in the direction sought with a large enough effect; inconclusive means small, poorly fitted or top-dose-only effect, or another doubt; inactive means no such curve, though single readings can be large; an effect the other way counts as inactive or inconclusive. Unless noted, on the % scale 0 is the no-effect control and ±100 the full control effect.

SMILES | ALOX15B inhib | IMPase cell inh | 12-hLO inh
C=CCNC(=S)N/N=C/c1ccc(-c2cc(Cl)ccc2Cl)o1 | ? | -8 | -7%
Oc1cc(O)cc(/C=C\c2ccc(O)c(O)c2)c1 | 3.2µM* | 10 | ?
CCn1c2ccccc2c2cc(NC(=O)c3ccc(Br)o3)ccc21 | 3.2µM* | 4 | -7%
N#C/C(=C/c1ccc(N2CCCCC2)o1)c1cccc(F)c1 | 10µM* | 0 | -25%
O=C(O)C(Cc1ccccc1)N1C(=O)/C(=C/c2ccccc2)SC1=S (configuration not stated) | . | . | -1%
O=C(O)C(Cc1ccccc1)N1C(=O)/C(=C/c2cccc3ccccc23)SC1=S (configuration not stated) | 20µM* | 5 | -4%
N#Cc1cc(Oc2cccc3cccnc23)c(-n2nnc3ccccc32)cc1C#N | ? | 11 | 10µM*
COc1cc(N2CCCC2)c(OC)cc1/C=C(/C#N)c1ccc(Br)cc1 | -17% | 6 | -11%
COc1ccc(S(=O)(=O)N2CCC(N3CCCCC3)CC2)cc1 | 1% | 12 | -7%
c1ccc(C2=Nc3ccccc3SC2c2nc3ccccc3[nH]2)cc1 (configuration not stated) | 25µM* | 0 | ?
COc1ccc(NC(=O)CSc2ccc3c4c(cccc24)C(=O)c2ccccc2-3)cc1 | 16µM* | -4 | 0%
CCC(C)[C@H](NC(=O)NCc1ccccn1)C(=O)OC (some centres not stated) | -2% | 3 | -3%
CSCCC(NC(=O)c1cc(CC(C)C)oc1C)C(=O)O (configuration not stated) | 8% | 2 | 2%
N#Cc1c(N)n[nH]c1-c1cc2c([nH]1)CCCC2 | . | 9 | -11%
Oc1c(Cl)cc(C(c2cc(Cl)c(O)c(Cl)c2)C(c2cc(Cl)c(O)c(Cl)c2)c2cc(Cl)c(O)c(Cl)c2)cc1Cl | 4µM* | . | -29%[11.4 µM]
COc1ccc(Cl)cc1NC(=S)NCCC(c1ccccc1)c1ccccc1 | . | -9 | ?
CCCOCC(C)OCC(C)O (configuration not stated) | -18% | . | -4%
N#C/C(=C/c1ccc(N2CCCCCC2)o1)c1ccc(Cl)cc1 | 7.9µM* | 13 | ?
OC(CNCc1ccccc1)Cn1ccc2ccccc21 (configuration not stated) | . | . | 0%
O=C(NCc1ccc2[nH]c3c(c2c1)CCCC3)N1CCOCC1 | -6% | 5 | -5%
CO[C@H]1/C=C/O[C@@]2(C)Oc3c(C)c(O)c4c(O)c(c(/C=N/N5CCN(C)CC5)c(O)c4c3C2=O)NC(=O)/C(C)=C\C=C\[C@H](C)[C@H](O)[C@@H](C)[C@@H](O)[C@@H](C)[C@H](OC(C)=O)[C@@H]1C | ? | . | -17%
c1ccc(-n2nnnc2Oc2cccc3cccnc23)cc1 | 5% | -7 | 9%
S=C(NCCC(c1ccccc1)c1ccccc1)Nc1ccc(Cl)cc1 | 25µM* | 4 | ?
CC(=O)CCS(=O)(=O)c1ccc(Oc2ccc(S(=O)(=O)CCC(C)=O)cc2)cc1 | . | 3 | -2%
CC1(C)NC(=O)N(CC(O)COc2ccccc2C(=O)N2CCCCC2)C1=O (configuration not stated) | -8% | ? | -4%
SMILES | ALOX15B inhib | IMPase cell inh | 12-hLO inh
CCCCN1CCCCC1C(=O)Nc1c(C)cccc1C (configuration not stated) | 17% | . | 1%
Oc1c(Cl)cc(Cl)c(Cl)c1Cl | -6% | . | 0%
CC1=NOC(=O)/C1=C/c1ccc(N(C)C)cc1 | -12% | ? | -3%
S=C(NCCCc1ccccc1)Nc1ccc(Cl)cc1 | . | 1 | -20%
CCn1c2ccccc2c2cc(NC(=O)c3cc(OC)cc(OC)c3)ccc21 | . | . | 0%
Cc1cc(Nc2ccccc2Cl)n2nnnc2n1 | 1% | -10 | 12%
CC1=NOC(=O)/C1=C\c1ccc(-c2cc(Cl)ccc2Cl)o1 | 2µM* | 1 | -5%
COC1C=CO[C@@]2(C)Oc3c(C)c(O)c4c(O)c(c(C=NN5CCN(C)CC5)c(O)c4c3C2=O)NC(=O)/C(C)=C\C=CC(C)C(O)[C@@H](C)C(O)C(C)[C@H](OC(C)=O)C1C (some centres not stated) | 20µM* | . | -26%
Oc1ccccc1NCC(O)Cn1ccc2ccccc21 (configuration not stated) | 13µM* | 7 | -26%
CC1=C(C)/C(=N\OS(=O)(=O)c2ccc(C)cc2)C=CC1=O | . | . | 2%
COc1ccc(S(=O)(=O)/N=C2/C=CC(=O)C(C)=C2C)cc1 | 13µM* | 5 | -22%
O=C(CSc1nnc(COc2ccccc2)n1Cc1ccco1)c1ccc(F)cc1 | 25% | -1 | -10%
CCCCCCc1cc2cc(-c3nnc(-c4ccccc4OC)o3)c(=O)oc2cc1O | ? | -9 | -6%
COc1ccc(NC(=S)N(CCN(C)C)C(C)c2ccco2)cc1 (configuration not stated) | . | . | -1%
COc1cc(NC(=S)NCCC(c2ccccc2)c2ccccc2)c(OC)cc1Cl | . | -21 | 22µM*
CC(C)N=C=NC(C)C | 0% | . | -1%
CCc1ccc(OCc2nnc(SCCN3CCOCC3)n2CC)cc1 | -13% | 13 | -4%
